Binding signal data for 1 sequence are collected here from PMC7862700, “An all-to-all approach to the identification of sequence-specific readers for epigenetic DNA modifications on cytosine”.

Holding throughout (experiment): DAPPL (digital affinity profiling via proximity ligation, sequencing); 10 mM Tris-HCl pH 7.5, 50 mM NaCl, 1 mM DTT, 4% glycerol, room temperature, 30 min; GST-TFs on glutathione beads, 16-mer random dsDNA library, 0.1% formaldehyde crosslink after washing; high values mean tight binding
Assay [1] addresses T1, FEV (Homo sapiens, UniProt Q99581 1-238).
T1 sequence: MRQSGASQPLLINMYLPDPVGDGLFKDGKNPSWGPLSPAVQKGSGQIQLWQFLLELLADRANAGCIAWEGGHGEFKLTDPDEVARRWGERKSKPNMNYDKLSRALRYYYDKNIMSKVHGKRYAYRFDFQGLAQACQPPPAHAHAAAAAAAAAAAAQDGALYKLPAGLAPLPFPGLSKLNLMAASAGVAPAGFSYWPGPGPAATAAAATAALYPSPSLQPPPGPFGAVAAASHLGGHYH
The following applies: protein: recombinant; tags: N-terminal GST; dsDNA, one strand shown. In a few lines:
(§1)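 Human transcription factors were made in yeast as GST fusions, captured on glutathione beads and barcoded with DNA. With a tag-only sample included, the pool was incubated with 200 nmole of a random double-stranded 16-mer DNA library in Tris/NaCl/DTT/glycerol buffer at room temperature for 30 min, then crosslinked with 0.1% formaldehyde after washing, ligated by proximity, amplified and sequenced. For binding signal, each hexamer's read frequency for a factor is divided by its frequency for the tag-only sample.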

Assay [2] has as its target ETV5 (Homo sapiens, UniProt P41161 1-510). The following applies: protein: recombinant; tags: N-terminal GST; dsDNA, one strand shown. The method in brief: as §1
Assay [3] concerns the target HSF1 (Homo sapiens, UniProt Q00613 1-529). The following applies: protein: recombinant; tags: N-terminal GST; chain copies: 3; dsDNA, one strand shown. The method in brief:
as §1

Assay [4] addresses T2, SPIC (Homo sapiens, UniProt Q8N5J4 1-248).
T2 sequence: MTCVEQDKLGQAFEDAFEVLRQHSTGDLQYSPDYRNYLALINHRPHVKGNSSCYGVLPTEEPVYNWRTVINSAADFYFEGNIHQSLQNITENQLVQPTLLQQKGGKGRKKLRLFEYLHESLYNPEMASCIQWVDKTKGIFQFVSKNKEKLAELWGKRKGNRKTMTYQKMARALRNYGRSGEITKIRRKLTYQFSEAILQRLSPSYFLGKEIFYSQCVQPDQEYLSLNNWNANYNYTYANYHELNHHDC
The following applies: protein: recombinant; tags: N-terminal GST; dsDNA, one strand shown. In a few lines: as §1

The target in assay [5] is ELF4 (Homo sapiens, UniProt Q99607 1-663). The following applies: protein: recombinant; tags: N-terminal GST; dsDNA, one strand shown. The method in brief:
as §1

The target in assay [6] is T3, ELK4 (Homo sapiens, UniProt P28324-2 1-405).
T3 sequence: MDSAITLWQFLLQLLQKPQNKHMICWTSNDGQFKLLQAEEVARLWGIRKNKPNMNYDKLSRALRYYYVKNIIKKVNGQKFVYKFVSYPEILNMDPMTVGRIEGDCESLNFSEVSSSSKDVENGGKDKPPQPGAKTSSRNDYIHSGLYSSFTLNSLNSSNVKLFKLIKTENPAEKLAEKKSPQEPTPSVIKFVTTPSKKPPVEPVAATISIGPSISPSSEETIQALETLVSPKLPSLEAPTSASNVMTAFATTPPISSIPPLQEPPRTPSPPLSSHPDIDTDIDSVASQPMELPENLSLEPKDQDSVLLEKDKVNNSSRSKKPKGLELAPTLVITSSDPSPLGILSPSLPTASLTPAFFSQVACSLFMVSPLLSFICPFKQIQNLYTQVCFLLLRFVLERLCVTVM
The following applies: protein: recombinant; tags: N-terminal GST; dsDNA, one strand shown. The method in brief:
as §1

The target in assay [7] is T4, ETV2 (Homo sapiens, UniProt O00321 1-342).
T4 sequence: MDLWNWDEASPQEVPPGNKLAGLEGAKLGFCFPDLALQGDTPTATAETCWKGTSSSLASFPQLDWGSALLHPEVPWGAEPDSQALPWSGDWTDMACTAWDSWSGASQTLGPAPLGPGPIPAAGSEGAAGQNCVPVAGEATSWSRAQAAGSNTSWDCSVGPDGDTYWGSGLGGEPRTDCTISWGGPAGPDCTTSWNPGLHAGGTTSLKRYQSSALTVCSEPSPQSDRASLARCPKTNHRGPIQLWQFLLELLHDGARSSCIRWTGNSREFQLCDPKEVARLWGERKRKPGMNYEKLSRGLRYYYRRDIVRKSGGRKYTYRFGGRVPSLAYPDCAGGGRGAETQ
Particulars: protein: recombinant; tags: N-terminal GST; dsDNA, one strand shown. The method in brief: as §1

In assay [8] the target is T5, ELF3 (Homo sapiens, UniProt P78545 1-371).
T5 sequence: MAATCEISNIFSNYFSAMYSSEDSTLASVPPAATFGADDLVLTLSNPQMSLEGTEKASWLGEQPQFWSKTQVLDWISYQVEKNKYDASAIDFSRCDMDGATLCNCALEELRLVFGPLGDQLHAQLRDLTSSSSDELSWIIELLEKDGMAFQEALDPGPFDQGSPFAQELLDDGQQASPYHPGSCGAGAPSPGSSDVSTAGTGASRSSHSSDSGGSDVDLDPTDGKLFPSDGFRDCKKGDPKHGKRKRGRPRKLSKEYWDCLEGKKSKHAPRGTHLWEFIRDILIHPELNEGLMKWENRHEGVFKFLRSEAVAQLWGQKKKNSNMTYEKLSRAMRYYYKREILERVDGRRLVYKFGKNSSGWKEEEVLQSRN
The following applies: protein: recombinant; tags: N-terminal GST; dsDNA, one strand shown. The method in brief: as §1

Assay [9] concerns the target CRX (Homo sapiens, UniProt O43186 1-299). The following applies: protein: recombinant; tags: N-terminal GST; dsDNA, one strand shown. In a few lines:
as §1

Assay [10] deals with ETV1 (Homo sapiens, UniProt P50549 1-477). The following applies: protein: recombinant; tags: N-terminal GST; dsDNA, one strand shown. The method in brief:
as §1

The target of assay [11] is T6, ERF (Homo sapiens, UniProt P50548 1-548).
T6 sequence: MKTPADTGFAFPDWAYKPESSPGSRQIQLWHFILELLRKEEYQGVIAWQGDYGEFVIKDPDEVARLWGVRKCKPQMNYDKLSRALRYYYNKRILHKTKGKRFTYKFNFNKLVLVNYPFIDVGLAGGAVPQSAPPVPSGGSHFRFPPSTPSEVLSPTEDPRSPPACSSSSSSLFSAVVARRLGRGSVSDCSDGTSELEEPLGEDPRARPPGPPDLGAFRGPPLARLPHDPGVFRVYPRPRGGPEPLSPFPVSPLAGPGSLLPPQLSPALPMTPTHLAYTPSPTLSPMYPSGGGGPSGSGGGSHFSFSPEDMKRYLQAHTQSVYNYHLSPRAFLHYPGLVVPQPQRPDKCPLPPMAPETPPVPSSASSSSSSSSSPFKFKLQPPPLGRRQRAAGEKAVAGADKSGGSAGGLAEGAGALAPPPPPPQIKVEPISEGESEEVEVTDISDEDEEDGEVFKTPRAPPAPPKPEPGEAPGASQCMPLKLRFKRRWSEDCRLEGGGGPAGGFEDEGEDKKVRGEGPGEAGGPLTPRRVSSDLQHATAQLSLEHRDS
The following applies: protein: recombinant; tags: N-terminal GST; dsDNA, one strand shown. In a few lines: as §1

Assay [12] has as its target T7, ETV3L (Homo sapiens, UniProt Q6ZN32 1-361).
T7 sequence: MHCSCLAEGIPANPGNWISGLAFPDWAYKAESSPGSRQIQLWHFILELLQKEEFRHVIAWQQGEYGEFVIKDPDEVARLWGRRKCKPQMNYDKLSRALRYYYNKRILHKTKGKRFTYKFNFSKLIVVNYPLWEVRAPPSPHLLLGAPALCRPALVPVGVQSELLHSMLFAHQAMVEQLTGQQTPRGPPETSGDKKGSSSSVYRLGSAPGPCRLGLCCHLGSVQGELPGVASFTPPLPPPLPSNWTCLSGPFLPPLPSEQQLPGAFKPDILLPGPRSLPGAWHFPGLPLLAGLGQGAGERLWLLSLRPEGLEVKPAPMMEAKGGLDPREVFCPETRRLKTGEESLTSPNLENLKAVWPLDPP
The following applies: protein: recombinant; tags: N-terminal GST; dsDNA, one strand shown. The method in brief: as §1

The target of assay [13] is T8, ETS2 (Homo sapiens, UniProt P15036 1-469).
T8 sequence: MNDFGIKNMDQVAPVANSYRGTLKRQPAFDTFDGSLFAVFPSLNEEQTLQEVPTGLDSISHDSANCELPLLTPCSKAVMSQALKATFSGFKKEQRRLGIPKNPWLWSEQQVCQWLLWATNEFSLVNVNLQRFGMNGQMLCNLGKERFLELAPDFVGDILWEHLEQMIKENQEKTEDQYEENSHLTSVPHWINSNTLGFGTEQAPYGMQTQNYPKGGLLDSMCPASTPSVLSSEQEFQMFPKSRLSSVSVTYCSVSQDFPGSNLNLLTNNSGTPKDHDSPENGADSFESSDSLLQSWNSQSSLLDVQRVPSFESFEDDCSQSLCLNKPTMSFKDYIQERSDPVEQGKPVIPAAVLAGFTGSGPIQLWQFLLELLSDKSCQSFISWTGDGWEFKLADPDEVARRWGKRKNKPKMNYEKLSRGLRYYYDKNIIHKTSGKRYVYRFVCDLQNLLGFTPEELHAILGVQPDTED
The following applies: protein: recombinant; tags: N-terminal GST; dsDNA, one strand shown. The method in brief:
as §1

For assay [14], the target named is T9, SPDEF (Homo sapiens, UniProt O95238 1-335).
T9 sequence: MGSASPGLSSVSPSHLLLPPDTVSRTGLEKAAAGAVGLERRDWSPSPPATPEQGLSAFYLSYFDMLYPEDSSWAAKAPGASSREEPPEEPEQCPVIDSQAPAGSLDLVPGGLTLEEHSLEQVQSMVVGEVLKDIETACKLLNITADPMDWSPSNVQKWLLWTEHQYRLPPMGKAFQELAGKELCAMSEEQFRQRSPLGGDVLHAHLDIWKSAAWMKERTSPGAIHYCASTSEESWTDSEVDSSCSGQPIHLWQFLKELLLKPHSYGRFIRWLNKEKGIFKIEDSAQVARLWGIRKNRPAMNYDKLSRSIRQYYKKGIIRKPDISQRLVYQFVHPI
The following applies: protein: recombinant; tags: N-terminal GST; dsDNA, one strand shown. The method in brief: as §1

The target of assay [15] is T10, ETV7 (Homo sapiens, UniProt Q9Y603 1-341).
T10 sequence: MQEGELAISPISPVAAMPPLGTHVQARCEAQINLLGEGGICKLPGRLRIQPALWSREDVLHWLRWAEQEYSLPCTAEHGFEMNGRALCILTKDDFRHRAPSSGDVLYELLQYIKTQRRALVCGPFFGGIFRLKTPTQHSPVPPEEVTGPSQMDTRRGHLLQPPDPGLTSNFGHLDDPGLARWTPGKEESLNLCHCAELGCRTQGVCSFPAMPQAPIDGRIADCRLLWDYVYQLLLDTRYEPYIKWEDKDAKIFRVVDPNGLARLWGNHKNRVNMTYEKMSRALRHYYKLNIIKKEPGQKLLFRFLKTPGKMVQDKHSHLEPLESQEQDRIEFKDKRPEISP
Particulars: protein: recombinant; tags: N-terminal GST; dsDNA, one strand shown. In a few lines:
as §1

Assay [16] concerns the target T11, ELF5 (Homo sapiens, UniProt Q9UKW6-2 1-255).
T11 sequence: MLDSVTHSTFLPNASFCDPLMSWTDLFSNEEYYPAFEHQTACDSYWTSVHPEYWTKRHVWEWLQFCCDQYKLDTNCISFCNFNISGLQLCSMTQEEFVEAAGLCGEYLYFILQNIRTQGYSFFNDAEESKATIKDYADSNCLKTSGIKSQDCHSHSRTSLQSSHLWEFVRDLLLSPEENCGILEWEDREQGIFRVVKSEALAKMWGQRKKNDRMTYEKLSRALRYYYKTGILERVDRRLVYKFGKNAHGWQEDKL
Particulars: protein: recombinant; tags: N-terminal GST; dsDNA, one strand shown. In a few lines:
as §1

Assay [17] addresses T12, ETV3 (Homo sapiens, UniProt P41162-2 1-143).
T12 sequence: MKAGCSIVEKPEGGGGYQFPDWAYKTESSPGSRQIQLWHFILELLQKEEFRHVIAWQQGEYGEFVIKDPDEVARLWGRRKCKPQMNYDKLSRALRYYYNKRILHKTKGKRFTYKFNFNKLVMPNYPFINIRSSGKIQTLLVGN
The following applies: protein: recombinant; tags: N-terminal GST; dsDNA, one strand shown. The method in brief:
as §1

For assay [18], the target named is ETV6 (Homo sapiens, UniProt P41212 1-452). The following applies: protein: recombinant; tags: N-terminal GST; dsDNA, one strand shown. In a few lines:
as §1

Sequence of HSF1 (Q00613 whole entry): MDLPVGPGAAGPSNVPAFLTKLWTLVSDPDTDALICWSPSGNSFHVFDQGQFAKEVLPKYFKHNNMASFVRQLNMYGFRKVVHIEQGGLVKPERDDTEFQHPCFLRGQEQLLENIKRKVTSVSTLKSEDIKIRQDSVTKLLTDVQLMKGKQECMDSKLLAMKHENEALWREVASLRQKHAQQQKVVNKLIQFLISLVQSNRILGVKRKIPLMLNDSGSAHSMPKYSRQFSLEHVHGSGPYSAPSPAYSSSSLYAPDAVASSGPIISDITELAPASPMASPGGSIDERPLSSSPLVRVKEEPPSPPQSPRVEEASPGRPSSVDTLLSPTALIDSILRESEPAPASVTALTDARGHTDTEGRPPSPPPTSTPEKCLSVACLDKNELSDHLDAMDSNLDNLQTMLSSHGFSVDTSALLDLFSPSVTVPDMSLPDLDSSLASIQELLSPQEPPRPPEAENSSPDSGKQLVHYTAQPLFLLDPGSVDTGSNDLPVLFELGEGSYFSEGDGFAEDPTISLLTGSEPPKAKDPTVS
Sequence of CRX (O43186 whole entry): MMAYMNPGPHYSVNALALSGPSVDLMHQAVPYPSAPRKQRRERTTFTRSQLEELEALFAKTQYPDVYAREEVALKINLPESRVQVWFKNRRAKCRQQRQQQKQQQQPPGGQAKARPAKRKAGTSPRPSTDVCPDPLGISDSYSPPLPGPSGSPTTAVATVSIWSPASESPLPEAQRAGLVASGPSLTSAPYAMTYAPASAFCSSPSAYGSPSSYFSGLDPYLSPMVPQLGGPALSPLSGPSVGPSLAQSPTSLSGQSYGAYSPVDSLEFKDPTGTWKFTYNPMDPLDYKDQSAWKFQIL
Sequence of ETV1 (P50549 whole entry): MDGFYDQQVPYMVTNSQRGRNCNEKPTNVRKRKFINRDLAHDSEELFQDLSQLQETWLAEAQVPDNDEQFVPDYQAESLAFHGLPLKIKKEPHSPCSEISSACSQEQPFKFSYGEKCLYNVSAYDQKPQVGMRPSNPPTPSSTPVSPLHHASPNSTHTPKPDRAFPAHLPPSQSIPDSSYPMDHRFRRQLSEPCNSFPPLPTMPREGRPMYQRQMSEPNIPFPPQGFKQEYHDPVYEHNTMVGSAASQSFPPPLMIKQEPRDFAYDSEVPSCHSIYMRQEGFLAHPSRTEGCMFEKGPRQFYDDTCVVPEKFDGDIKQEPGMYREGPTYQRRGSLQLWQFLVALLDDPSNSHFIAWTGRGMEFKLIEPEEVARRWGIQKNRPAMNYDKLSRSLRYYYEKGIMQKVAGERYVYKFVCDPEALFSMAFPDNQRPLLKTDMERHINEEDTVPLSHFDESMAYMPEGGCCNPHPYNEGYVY
Sequence of ELF4 (Q99607 whole entry): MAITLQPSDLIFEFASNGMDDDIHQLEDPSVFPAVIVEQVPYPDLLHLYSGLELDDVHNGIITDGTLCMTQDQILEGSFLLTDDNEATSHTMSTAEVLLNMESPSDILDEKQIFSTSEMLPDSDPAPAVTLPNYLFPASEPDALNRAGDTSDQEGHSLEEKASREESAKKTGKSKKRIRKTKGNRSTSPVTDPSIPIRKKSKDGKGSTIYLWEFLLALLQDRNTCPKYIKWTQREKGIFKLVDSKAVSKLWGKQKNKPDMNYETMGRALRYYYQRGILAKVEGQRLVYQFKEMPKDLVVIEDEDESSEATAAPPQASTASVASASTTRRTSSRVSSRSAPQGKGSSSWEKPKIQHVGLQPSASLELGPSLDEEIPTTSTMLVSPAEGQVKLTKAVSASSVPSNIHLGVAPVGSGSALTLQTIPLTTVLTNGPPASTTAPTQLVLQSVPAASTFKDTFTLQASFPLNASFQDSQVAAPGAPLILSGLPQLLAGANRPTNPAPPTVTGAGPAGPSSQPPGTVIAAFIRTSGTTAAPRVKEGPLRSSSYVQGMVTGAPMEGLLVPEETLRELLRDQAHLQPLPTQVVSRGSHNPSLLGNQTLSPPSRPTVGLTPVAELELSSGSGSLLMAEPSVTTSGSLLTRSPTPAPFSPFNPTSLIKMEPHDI
Sequence of ETV5 (P41161 whole entry): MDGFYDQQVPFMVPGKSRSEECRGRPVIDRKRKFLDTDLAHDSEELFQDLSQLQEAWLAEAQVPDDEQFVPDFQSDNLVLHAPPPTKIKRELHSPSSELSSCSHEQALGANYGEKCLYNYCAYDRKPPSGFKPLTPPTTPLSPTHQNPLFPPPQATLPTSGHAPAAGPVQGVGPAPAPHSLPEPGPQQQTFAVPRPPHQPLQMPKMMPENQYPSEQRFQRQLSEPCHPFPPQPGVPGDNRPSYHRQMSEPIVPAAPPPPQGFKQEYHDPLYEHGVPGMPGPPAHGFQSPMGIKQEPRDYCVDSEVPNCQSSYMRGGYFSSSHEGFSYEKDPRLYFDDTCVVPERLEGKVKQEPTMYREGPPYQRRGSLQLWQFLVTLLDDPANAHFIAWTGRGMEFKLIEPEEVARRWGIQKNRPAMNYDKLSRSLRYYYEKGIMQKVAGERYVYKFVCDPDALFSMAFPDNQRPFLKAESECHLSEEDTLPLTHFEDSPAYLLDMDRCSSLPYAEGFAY
Sequence of ETV6 (P41212 whole entry): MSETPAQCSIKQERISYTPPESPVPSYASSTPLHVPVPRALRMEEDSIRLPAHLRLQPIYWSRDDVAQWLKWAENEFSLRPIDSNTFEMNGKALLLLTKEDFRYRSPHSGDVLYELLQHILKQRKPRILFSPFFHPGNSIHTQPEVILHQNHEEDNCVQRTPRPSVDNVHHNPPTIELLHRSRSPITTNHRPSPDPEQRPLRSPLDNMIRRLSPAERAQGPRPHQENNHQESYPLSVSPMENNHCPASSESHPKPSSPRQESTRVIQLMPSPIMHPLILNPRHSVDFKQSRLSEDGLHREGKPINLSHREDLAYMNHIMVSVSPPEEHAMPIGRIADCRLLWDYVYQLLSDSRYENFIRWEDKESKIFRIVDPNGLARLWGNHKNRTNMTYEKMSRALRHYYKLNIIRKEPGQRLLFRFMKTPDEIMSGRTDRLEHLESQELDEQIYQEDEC

Consider ATTGTA, for which the binding signal is 1.19 fold enrichment (6-mer frequency, TF over GST control) in assay [1]; 1.19 fold enrichment (6-mer frequency, TF over GST control) in [2]; 1.16 fold enrichment (6-mer frequency, TF over GST control) in assay [3]; 1.18 fold enrichment (6-mer frequency, TF over GST control) in [4]; 1.24 fold enrichment (6-mer frequency, TF over GST control) in assay [5]; 1.21 fold enrichment (6-mer frequency, TF over GST control) in assay [6]. Further, the binding signal in assay [7] is 1.29 fold enrichment (6-mer frequency, TF over GST control); in [8] it was 1.17 fold enrichment (6-mer frequency, TF over GST control); in assay [9], 1.28 fold enrichment (6-mer frequency, TF over GST control); in [10] it was 1.21 fold enrichment (6-mer frequency, TF over GST control); in [11], 1.27 fold enrichment (6-mer frequency, TF over GST control); in assay [12], 1.28 fold enrichment (6-mer frequency, TF over GST control). For the same sequence, the binding signal was 1.17 fold enrichment (6-mer frequency, TF over GST control) in assay [13]; 1.18 fold enrichment (6-mer frequency, TF over GST control) in [14]; 1.28 fold enrichment (6-mer frequency, TF over GST control) in assay [15]; 1.21 fold enrichment (6-mer frequency, TF over GST control) in [16]; 1.26 fold enrichment (6-mer frequency, TF over GST control) in assay [17]; 1.27 fold enrichment (6-mer frequency, TF over GST control) in assay [18].
